Experimental data from PubChem BioAssay AID588334 (Broad Institute, 2011).
Hit rate of the full screen: of about 300,000 compounds, about 2,300 (0.77%) were called active.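 Rule for the calls: active = mean activation of at least 80% with every replicate also reaching 80%; inconclusive = mean reaches 80% but some replicate falls short; inactive = the rest.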 The entries come from a sample that favours actives as a whole.

assay: activators of MITF-driven TRPM1 promoter reporter, primary screen, cell-based, SK-MEL-5, luciferase, single point (AID 588334); settings: SK-MEL-5 TRPM1-promoter luciferase, 24 h; at 12.5 µM; active compounds read high; % of positive control, neutral wells = 0;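 note: 0% = neutral control wells and 100% = parthenolide positive control wells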

activation, inactive:
O=C(CC1SCCNC1=O)Nc1ccc(Cl)cc1 (stereo unspecified) 26.1%
CSCCC(NC(=O)c1ccccc1)C(=O)N1CCN(Cc2ccc(Cl)cc2)CC1 (stereo unspecified) -8.56%
Cc1cccc(C=CC(=O)c2ccc(Cl)cc2)c1 35.1%
O=C(NN=Cc1ccc([N+](=O)[O-])cc1)C1CC1 17.3%
COc1ccccc1N(CC(=O)Nc1c(C)n(C)n(-c2ccccc2)c1=O)S(=O)(=O)c1ccccc1 -1.77%
Cc1ccc(N/C=C/C(=O)c2ccccc2)cc1C -1.56%
CCCCNC1(C#N)CCN(Cc2ccccc2)CC1 0.419%
COc1cc2c(cc1CNC[C@H]1O[C@@H](n3cnc(C(N)=O)n3)[C@H](O)[C@@H]1O)OCO2 -7.21%
COc1cc(O)c2c(=O)c3c(O)c(O)ccc3oc2c1OC 2.79%
CC(C)N(C(=O)[C@H]1C[C@H](CC(=O)NC(C)(C)C)C(=O)N2CCc3c([nH]c4ccc(Cl)cc34)[C@]12C)C(C)C -26.3%
CCOC(=O)C1CCCN(C(=O)C2CCN(S(=O)(=O)c3ccc(Cl)c(C(F)(F)F)c3)CC2)C1 (stereo unspecified) -3.48%
NS(=O)(=O)c1ccc(CCNC(=O)c2ccc(Cl)c(S(=O)(=O)N3CCCCCC3)c2)cc1 -34.2%
CC(C)(C)OC(=O)N1CCC(C(=O)Nc2cccc(C(=O)NCCc3ccccc3)c2)CC1 0.242%
NC(=O)c1ccc(N2CCCC2)nc1 -7.45%
O=C(COC(=O)c1ccccc1)c1ccc2c(c1)OCCO2 17.6%
O=C1OCC2=C1C(c1ccc(Cl)cc1)c1cc3c(cc1O2)OCO3 (stereo unspecified) 3.92%
COc1cc(OC)cc(-c2sc3ccc(OC)cc3c2-c2ccc3cc[nH]c3c2)c1 7.42%
C[C@H](CO)N1C[C@H](C)[C@H](CN(C)CC2CC2)Oc2ccc(NC(=O)CCN3CCOCC3)cc2C1=O 4.29%
COc1cc(NC(=O)c2[nH]cnc2C(N)=O)cc(C(=O)Nc2cccc(C(F)(F)F)c2)c1 -88.9%
COc1ccccc1-c1nnc2n1N=C(c1ccc(OC(F)F)c(OCC3CC3)c1)CS2 3.16%
COc1ccc(-c2nc3cc(C)ccn3c2NC2CCCCC2)cc1SC1CCCCC1 7.59%
Cc1ccc(C(=O)c2c(NC(=O)c3ccccc3)sc(C)c2C)cc1 24.2%
C=C(C)C(=O)Nc1cccc(C(C)=O)c1 5.72%
S=C(NCc1ccc(Cl)cc1)NC1CCCCC1 -7.01%
O=[N+]([O-])c1ccc(NS(=O)(=O)c2ccccc2)c(Cl)c1 -5.26%
O=[N+]([O-])c1cccc(C2=NCCS2)c1 -11.6%
CC(C)(C)OC(=O)N(Cc1ccccc1)Cc1ccc(OCc2cccc(NC(=O)c3ccccc3)c2)cc1 -13.4%
COc1ccc(CCNC(=O)c2ccccc2OCc2ccccc2)cc1 -7.11%
O=c1[nH]c2c(c(=O)n1-c1ccccc1)CCO2 1.65%
O=C(Nc1cccc(S(=O)(=O)N2CCOCC2)c1)C12CC3CC(CC(C3)C1)C2 12.4%
CCOC(=O)c1nc(Nc2ccc(C(=O)OC)cc2)c2ccccc2n1 8.95%
N#CC(=C1SC=CS1)c1nc(-c2ccccc2)cs1 47.6%
Cc1cc([N+](=O)[O-])ccc1NS(=O)(=O)c1ccccc1 6.15%
O=C1c2ccccc2C(=O)N1CCCCCCN1C(=O)c2ccccc2C1=O -10.4%
COc1ccc(CNCCCn2cnc3c(OCc4ccccc4)ncnc32)cc1 7.28%
O=C(NCCc1ccccc1)c1cccc(NC(=O)c2ccccc2)c1 20.5%
CN(c1ccccc1)S(=O)(=O)c1cc(C(=O)N2CCN(c3ncccn3)CC2)ccc1Cl -2.71%
Cc1ccc2nc(N3C(=O)C(O)=C(C(=O)c4ccco4)C3c3cccc(O)c3)sc2c1 (stereo unspecified) 10%
COc1ccc(C2=Nn3c(nnc3-c3ccccc3OC)SC2)cc1OC1CCCC1 -62.2%
O=C(Nc1ccccc1)c1ccc2c(c1)OCCCO2 24.5%
CN(C(=O)c1cccc(NC(=O)Cc2cccc(NC(=O)C3CCCN(C(=O)C4CC4)C3)c2)c1)C1CCC1 (stereo unspecified) -0.0755%
O=C(Cc1ccc(Cl)cc1)NCc1nc(-c2ccccc2)no1 14.2%
O=C(OCCOc1ccccc1Cl)c1cc(S(=O)(=O)N2CCCCC2)ccc1N1CCOCC1 -10.6%
C=CC[C@H](CC(=O)N(CCO)Cc1ccccc1)C(=O)N[C@@H](COC(=O)[C@@H](CC=C)Cc1ccc(F)cc1)Cc1ccccc1 8.2%
COc1ccc(OCc2cc(C(=O)NCC3(C)COC3)no2)c(Cl)c1 37.2%
COc1ccccc1N(CC(=O)Nc1ccc(C)cc1Cl)S(=O)(=O)c1cccs1 -4.34%
CCC(CO)Oc1cc(NCc2ccccc2)c2ncn(C3CCCC3)c2c1 (stereo unspecified) 9.77%
O=C(COC(=O)c1ccco1)NCc1ccc(Cl)cc1 -14.2%
O=C(NCCSc1ccccc1)c1ccco1 61.4%
COc1cc(OC)cc(-c2c(C#Cc3ccsc3)c3cc(-c4ccc(SC)cc4)ccc3n2C)c1 6.54%
O=C(Cc1ccc(NC(=O)C2CCCN(C(=O)C3CCCCC3)C2)cc1)Nc1cccc(C(=O)N2CCCCC2)c1 (stereo unspecified) 2.88%
Cc1cc(OCCCC(=O)Nc2cc(S(=O)(=O)N3CCOCC3)ccc2N2CCOCC2)ccc1Cl 2.58%
COC(=O)[C@@]1(C)[C@H]2C(=O)N(Cc3ccccc3)C(=O)[C@H]2[C@H]2CN=C(SCC3CC3)N21 -1.12%
O=C1CC(c2ccccc2)=NN1c1ccc([N+](=O)[O-])cc1 29.1%
Cc1ccc(S(=O)(=O)N2CCN(C(=O)CN3C(=O)NC(C)(c4ccc(Cl)cc4)C3=O)CC2)c(C)c1 (stereo unspecified) 3.72%
CC(=O)Nc1ccc(-c2csc(NC=C3C(=O)OC(C)(C)OC3=O)n2)cc1 8.13%
COc1ccc(-c2nnc3ccc(SCc4ccccc4)nn23)cc1 -5.03%
c1ccc(-c2nnc(SCc3nc4ccccc4[nH]3)o2)cc1 -11.4%
CC(=O)OC1CCC2(C)C(=CCC3C4CC(=O)N(O)C(=O)C4(C)CCC32)C1 (stereo unspecified) -5.88%
COc1ccc([C@H]2CC(=O)C=C(/C=C/c3ccc(Cl)cc3)C2)cc1 55.4%
O=C(/C=C/c1ccc(Cl)cc1)Nc1ccc(S(=O)(=O)Nc2ncccn2)cc1 -11.3%
CCOc1ccccc1/C=N/Nc1nc2ccccc2o1 13.3%
N#CC(Cc1cc2ccccc2n1S(=O)(=O)c1ccccc1)OCc1ccccc1 (stereo unspecified) -2.16%
COc1cccc(NC(=O)c2ccccc2SC)c1 6.57%
CC(C)=CCc1ccc(O)c(=O)cc1C(C)C -70.3%
COc1ccccc1OCc1ccc(C(=O)N2CCN(C)CC2)o1 1.8%
O=[N+]([O-])c1ccc(COc2ccccc2CN2CCOCC2)cc1 -8.16%
CC1CN(Cc2ccccc2)C(=S)NC1=O (stereo unspecified) 3.25%
Cc1cc(C(=O)N/N=C\C(Br)=C\c2ccccc2)c(C)o1 15.4%
Cc1ccc(-c2cc(C(=O)N3CCc4ccccc4C3)no2)cc1 -5%
CC(C=Cc1ccccc1)=NNS(=O)(=O)c1ccc([N+](=O)[O-])cc1 -13.6%
COc1ccc(/C=N/Nc2nc3ccccc3o2)cc1OC 56.1%
Cc1ccc(Cn2c(C)c3cnn(CC(=O)NCCN4CCOCC4)c(=O)c3c2C)cc1 -2.1%
CCCCn1nc(C(=O)N2CCc3ccccc32)c2ccccc2c1=O -15.9%
CCCCN(C(=O)c1cccc(N2C(=O)c3ccccc3C2=O)c1)c1c(N)n(CCCC)c(=O)[nH]c1=O -1.35%
COc1ccc(CNC(=O)C[C@H]2C[C@H](C(=O)N3CCOCC3)[C@@]3(CCC4CCCC4)c4[nH]c5ccc(Cl)cc5c4CCN3C2=O)cc1OC -70.8%
CN[C@H](C(=O)NC[C@H]1O[C@@H](n2cnc3c(N)ncnc32)[C@H](O)[C@@H]1O)[C@@H](C)OCc1ccccc1 17%

activation, active:
Cc1nc2cc(NCc3cccs3)ccc2n1C 90.7%
O=C(Nc1ccc(Cl)cc1)/C(=C1\CCCN1)[N+](=O)[O-] 88.7%
COC(=O)c1cn(CC(=O)NCc2cccs2)c2ccccc12 81.5%
Cc1ccccc1Nc1nc(-c2cccnc2)cs1 97.6%
COc1cc(OC)cc(-c2cc3ccc(F)cc3cn2)c1 111%
CCCn1nnc2sc3c(c2c1=O)CCC(C)C3 (stereo unspecified) 99.2%
COc1ccc(-c2c(C#Cc3ccccc3)c3ccccc3n2C)cc1 85.9%
C/C(=C\C(=O)c1cccnc1)Nc1ccc(C)c(C)c1 104%
Brc1ccccc1/C=N/Nc1nc2ccccc2o1 81.1%
Cc1cc(/C=C2/SC(=O)N(CC(=O)OC(C)C)C2=O)c(C)n1C 97.9%
Cn1c(-c2ccc(C(F)(F)F)cc2)cc2onc(-c3ccccc3)c2c1=O 126%
CCN(CC)c1ccc(C(=O)OCC(=O)c2ccco2)cc1 83.2%
CC(=O)Nc1cccc(-c2csc(Nc3cccc(C)n3)n2)c1 137%
CC(C)(C)c1ccc(/C=C/C(=O)Nc2ncccn2)cc1 118%
COc1ccc(-c2nnc(-c3ccc4ccccc4c3)o2)cc1 93.8%
CCOc1ccc(C(=O)Nc2cccc(SC)c2)cc1 84.3%
CSc1ccccc1NC(=O)c1cnc2sc(C)cn2c1=O 126%
FC(F)(F)c1ccnc(Oc2ccc(C3=NCCS3)cc2)c1 102%
Cc1ccc(C(=O)NNC(=O)c2ccc3c(c2)OCCO3)cc1 109%
